PI5P4K alpha inh = PI5P4K alpha (human) kinase inhibition; P48426; PI5P4Kalpha enzyme, ADP-Glo luminescence, 60 min; stronger effect = lower value; actives 1.2% (n = 330,000); max response, %; active = max response of -50% or lower; inconclusive = between -30% and -50%; inactive = -30% or higher; also: value at the top dose of about 77 µM; % is scaled to controls: 0 for no effect and ±100 for the full control effect
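Reactions run in 0.038 M HEPES pH 7.4, 0.28 mM EGTA, 0.1% CHAPS and 5% DMSO, with PI5P4Kalpha, substrate, compound and 5 microM ATP final, one hour at room temperature. Readout is ADP-Glo luminescence.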
JMJD2A Tudor = JMJD2A Tudor domain (human) inhibition. O75164. AlphaScreen JMJD2A-Tudor / H3K4me3 peptide binding. Potency, µM (top dose mostly 114 µM), for the others: at the top dose activity change, negative = inhibition, most hits filed as inhibitors. actives 4.4% (n = 390,000). AID 504339; also: potency is read from the fitted curve at half-maximal effect; % is scaled to controls: 0 for no effect and ±100 for the full control effect; nearly all actives have a fitted effect of over 50% in size
G9a inh = G9a (human) methyltransferase inhibition; Q96KQ7; G9a H3K9 monomethylation, AlphaScreen, 2 h; Potency, µM (doses to about 102 µM), without a hit: at the highest dose activity, negative = inhibition, most hits filed as inhibitors; actives 8.8% (n = 350,000); also: potency is read from the fitted curve at half-maximal effect; % is scaled to controls: 0 for no effect and ±100 for the full control effect; nearly all actives have a fitted effect of over 75% in size
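Using a bead-based AlphaScreen, monomethylated H3K9 product from 2 h room-temperature reactions (G9a 20 nM, peptide 500 nM, SAM 20 uM) was detected with 0.5 ug/mL rabbit anti-H3K9me1 antibody.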
BAZ2B inh = BAZ2B (human) inhibition; Potency, µM (highest dose often 114 µM), inactives show top-dose activity change, negative = inhibition, usual class: inhibitors; actives 4.4% (n = 360,000); AID 504333; AlphaScreen BAZ2B-H3K14Ac peptide displacement; also: potency is read from the fitted curve at half-maximal effect; % is scaled to controls: 0 for no effect and ±100 for the full control effect; nearly all actives have a fitted effect of over 60% in size
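Multi-concentration screen (max 110 uM) measuring displacement of acetylated histone H3 peptide from BAZ2B by AlphaScreen, using 50 nM protein, 50 nM peptide and 10 ug/mL streptavidin donor plus Ni-chelate acceptor beads.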
L3MBTL1 block = inhibitors of human L3MBTL1; AlphaScreen L3MBTL1–H3K9me1 peptide binding; AID 485360; actives 0.66% (n = 230,000); Potency, µM (series often up to 57.1 µM), inactives show top-dose activity, negative = inhibition, hits mostly inhibitors; Q9Y468; also: potency is read from the fitted curve at half-maximal effect; % is scaled to controls: 0 for no effect and ±100 for the full control effect; nearly all actives have a fitted effect of over 60% in size
Target sequence (Q9Y468 whole entry, looked up): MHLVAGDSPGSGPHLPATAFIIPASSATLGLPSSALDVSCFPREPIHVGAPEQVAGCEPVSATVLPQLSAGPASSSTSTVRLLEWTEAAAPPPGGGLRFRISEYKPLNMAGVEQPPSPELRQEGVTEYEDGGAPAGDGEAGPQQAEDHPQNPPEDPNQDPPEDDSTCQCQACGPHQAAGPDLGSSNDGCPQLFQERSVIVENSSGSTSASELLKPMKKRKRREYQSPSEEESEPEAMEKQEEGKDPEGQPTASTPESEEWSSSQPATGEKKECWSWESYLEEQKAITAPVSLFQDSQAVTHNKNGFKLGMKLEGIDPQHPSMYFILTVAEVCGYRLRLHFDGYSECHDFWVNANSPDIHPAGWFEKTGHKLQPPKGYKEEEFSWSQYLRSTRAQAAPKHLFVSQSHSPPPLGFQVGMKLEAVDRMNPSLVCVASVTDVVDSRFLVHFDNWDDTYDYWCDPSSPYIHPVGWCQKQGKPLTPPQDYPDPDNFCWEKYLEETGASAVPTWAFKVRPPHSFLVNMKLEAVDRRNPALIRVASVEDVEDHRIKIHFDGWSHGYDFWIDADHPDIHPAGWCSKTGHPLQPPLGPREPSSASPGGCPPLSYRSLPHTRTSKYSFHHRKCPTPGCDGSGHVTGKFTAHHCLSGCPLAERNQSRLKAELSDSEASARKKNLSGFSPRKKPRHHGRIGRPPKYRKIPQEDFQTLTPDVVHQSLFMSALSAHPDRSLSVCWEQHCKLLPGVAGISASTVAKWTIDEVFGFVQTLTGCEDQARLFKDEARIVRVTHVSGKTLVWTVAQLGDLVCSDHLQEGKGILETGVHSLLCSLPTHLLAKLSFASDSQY
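First, the protein-peptide complex forms for 30 min at room temperature (L3MBTL1 50 nM, biotinylated H3K9me1 peptide 75 nM). Next, compounds are pin-transferred and incubated 30 min. Finally, AlphaScreen beads are added and read after 30 min.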
HP1b chromo inh = blocks HP1-beta chromodomain binding to methylated histone tails; P83916; AlphaScreen HP1-beta / biotin-H3K9me3 peptide binding; Potency, µM (doses to about 114 µM), without a hit: at the top dose activity change, negative = inhibition, usual class: inhibitors; actives 0.56% (n = 390,000); AID 540317; also: potency is read from the fitted curve at half-maximal effect; nearly all actives have a fitted effect of over 70% in size
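HP1-beta protein (50 nM final) preincubated 30 min at room temperature with biotinylated H3(1-18)K9me3 peptide (50 nM) in PBS pH 7.4, 0.01% Tween-20, then compound added for 30 min. AlphaScreen streptavidin donor/nickel chelate acceptor beads (10 ug/mL final), 30 min dark, luminescence read.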
Numbers without * were called inactive; [ ] = another dose, or the depositor's remark. A selection: hits, their analogues and other compounds. The true share with any hit is near 11%. Unless noted, calls follow the shape of the dose curve; as a rule, active = well fitted inhibition curve with a large enough effect; inconclusive = small, poorly fitted or top-dose-only effect; inactive = no such curve, though single readings can be large or run the other way.

Results for COc1ccccc1CNC(=O)CCc1c(C)c2cc3c(C)c(C)oc3cc2oc1=O ?
JMJD2A Tudor: -12%; G9a inh: -4%[59 µM]; BAZ2B inh: -12%; HP1b chromo inh: 12%

How did O=C(c1ccc2nc(N3CCCCC3)sc2c1)N1CCN(c2ccccn2)CC1 do in these assays?
PI5P4K alpha inh: 3; JMJD2A Tudor: -29%; G9a inh: 56µM*; BAZ2B inh: -31%; L3MBTL1 block: -13%; HP1b chromo inh: 54%

How did COC(=O)C1=C[C@@H](C(=O)OC)C2C3=C(C(=O)[C@]2(C)NC(=O)c2ccccc2)[C@H](C)n2c(=O)n(-c4ccccc4)c(=O)n2[C@@H]3C1 (stereo not given in full) do in these assays?
JMJD2A Tudor: -7%; HP1b chromo inh: 15%

How did CCOc1ccccc1NC(=O)CC(c1ccc(F)cc1)N1Cc2ccccc2C1=O (stereo not given) do in these assays?
JMJD2A Tudor: -14%; G9a inh: -5%[59 µM]; BAZ2B inh: -34%; HP1b chromo inh: 5%

What do the screens show for `COc1ccc(C(=O)N2CCC3(CC2)CCN(c2cccc(-c4ccccc4)c2)CC3)cc1`?
G9a inh: -8%[12.7 µM]

How did CCOC(=O)N1CCN(C2=C(NS(=O)(=O)c3ccccc3)C(=O)c3ccccc3C2=O)CC1 do in these assays?
PI5P4K alpha inh: 3; JMJD2A Tudor: inconclusive; G9a inh: 35µM*; BAZ2B inh: 32µM*; HP1b chromo inh: inconclusive

What do the screens show for `CC(=O)Nc1ccc(S(=O)(=O)NCCc2cn3ccsc3n2)cc1`?
JMJD2A Tudor: -16%; G9a inh: 1%[59 µM]; BAZ2B inh: -15%; HP1b chromo inh: 16%[57 µM]

How did COc1ccc(-c2noc(-c3ccc(NC4CCCCC4)c([N+](=O)[O-])c3)n2)cc1 do in these assays?
JMJD2A Tudor: 5%; G9a inh: inconclusive; BAZ2B inh: -1%; HP1b chromo inh: 30%

What do the screens show for `Cc1cnc(NC(=O)CCCc2nc3ccccc3s2)s1`?
PI5P4K alpha inh: -16; JMJD2A Tudor: -7%; G9a inh: 35µM*; BAZ2B inh: -9%; L3MBTL1 block: -17%; HP1b chromo inh: 8%

Results for Oc1c(N=NC(=S)Nc2ccccc2F)c2ccccc2n1Cc1ccc(Cl)cc1 ?
PI5P4K alpha inh: 3; JMJD2A Tudor: inconclusive; G9a inh: 10µM*; BAZ2B inh: inconclusive; L3MBTL1 block: inconclusive; HP1b chromo inh: -6%

How did CCOc1ccc(-c2n[nH]c(C)c2-c2ccccc2OC)c(O)c1 do in these assays?
PI5P4K alpha inh: 2; JMJD2A Tudor: -6%; G9a inh: -4%; BAZ2B inh: -37%; L3MBTL1 block: -18%; HP1b chromo inh: 23%

What do the screens show for `O=C(CSc1nccn1-c1ccccc1)NO`?
PI5P4K alpha inh: 1; JMJD2A Tudor: -5%[11.4 µM]; G9a inh: 4%; BAZ2B inh: inconclusive; L3MBTL1 block: 16%; HP1b chromo inh: -4%

Results for O=C(Cn1nnc(-c2ccccc2)n1)NNC(=O)c1ccccc1 ?
PI5P4K alpha inh: -9; JMJD2A Tudor: -11%; G9a inh: 40µM*; BAZ2B inh: -18%; L3MBTL1 block: -11%; HP1b chromo inh: inconclusive

What do the screens show for `CCOc1ccc(NC(=O)Cc2coc3ccc(C)cc23)cc1`?
JMJD2A Tudor: -13%; G9a inh: 42%[59 µM]; BAZ2B inh: 36%; HP1b chromo inh: 66%

How did O=C(O)c1ccccc1C(=O)Nc1ccc(Oc2cccc3ccccc23)cc1 do in these assays?
PI5P4K alpha inh: 4; JMJD2A Tudor: -35%; G9a inh: 40µM*; BAZ2B inh: 50µM*; L3MBTL1 block: inconclusive; HP1b chromo inh: 18%

How did CC(=O)Nc1sc(N/N=C\c2cccc(Cl)c2)nc1-c1cccs1 do in these assays?
PI5P4K alpha inh: -21; JMJD2A Tudor: inconclusive; G9a inh: 10µM*; BAZ2B inh: -32%; L3MBTL1 block: -8%; HP1b chromo inh: inconclusive

Results for CCN(CC)c1ccc(NC(=O)CSc2nc3nc(C)cc(C)c3c(=O)[nH]2)cc1 ?
PI5P4K alpha inh: -4; JMJD2A Tudor: 45µM*; G9a inh: 40µM*; BAZ2B inh: 45µM*; L3MBTL1 block: -9%; HP1b chromo inh: inconclusive

From PubChem
